Screening results: PubChem, National Center for Advancing Translational Sciences (NCATS)
Most compounds without a hit are left out; they make up all but 19% or so of the library.
KB-3-1 cytotox: KB-3-1 parental cell cytotoxicity | KB-3-1 viability, CellTiter-Glo ATP luminescence, 72 h | Potency, µM (titrated, usually from 46.1 µM), actives largely listed as cytotoxic | 1.4% of 400,000 active; further: nearly all actives have a fitted effect of over 60% in size
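Using CellTiter-Glo luminescence, growth of non-resistant KB-3-1 adenocarcinoma cells is assessed 72 h after pin-tool compound addition at 37 °C. Normalized responses across the concentration series yield fitted curves.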
TDP1 cell CPT: growth inhibition of DT40 Tdp1-/-;hTDP1 cells with camptothecin (screen for TDP1 inhibitors); AID 686979; Potency, µM (top dose mostly 46.2 µM), inactives show at the top dose activity change, negative = growth inhibition, usual class: inhibitors; 12% of 420,000 active; chicken DT40 Tdp1-/-;hTDP1 cells + 20 nM CPT, ATP luminescence, 48 h; further: nearly all actives have a fitted effect of over 55% in size
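Cell growth measured by CellTiter-Glo luminescence after a minimum 48 h, 37 C compound exposure with 20 nM CPT in Tdp1-knockout DT40 cells stably expressing hTDP1, seeded 400/well; qHTS titration format.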
DT40 TDP1 no CPT: qHTS for Inhibitors of human tyrosyl-DNA phosphodiesterase 1 (TDP1): qHTS in cells in absence of CPT; DT40 Tdp1-/- hTDP1 cells, no CPT, ATP luminescence, 48 h; 15% of 420,000 active; Potency, µM (doses to about 46.2 µM), for the others: top-dose activity change, negative = growth inhibition, usual class: inhibitors; further: nearly all actives have a fitted effect of over 55% in size
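A cellular qHTS used chicken DT40 cells lacking endogenous Tdp1 but carrying stably transfected human TDP1. Compounds were applied without camptothecin, and cell growth kinetics were judged by ATP-dependent luminescence after ≥48 hr.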
KB-V1 MDR tox: kills drug-selected multidrug resistant KB-V1 cells | KB-V1 MDR cells viability, CellTiter-Glo, 72 h | Potency, µM (highest dose often 46.1 µM), usual class: cytotoxic | 3.4% of 400,000 active | AID 1347076; further: nearly all actives have a fitted effect of over 60% in size
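Cytotoxicity toward P-gp-expressing KB-V1 cells was determined as loss of CellTiter-Glo luminescence after 72 h at 37 degrees C. Compounds were tested in quantitative HTS format across a concentration range, with curves fitted to normalized data.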
HT1080 IDH1KD tx: HT-1080 IDH1 knockdown cell toxicity (counter line) | Potency, µM (doses to about 46.1 µM), inactives show at the top dose activity, negative = toxicity, usual class: cytotoxic | 2% of 360,000 active | AID 686971 | HT-1080 IDH1 knockdown viability, ATP luminescence, 48 h;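 further: 0% = DMSO wells and -100% = cell-free medium wells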
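HT-1080-IDH1KD cells (IDH1 knocked down), 750/well in RPMI with 5% FBS, treated with compound 48 h at 37 degrees C. Viability by CellTiter-Glo luminescence, normalised to DMSO and no-cell wells; concentration-response curves classed.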
HT1080NT lethal: kills 2HG-producing HT-1080-NT fibrosarcoma cells; HT-1080-NT fibrosarcoma viability, CellTiter-Glo ATP luminescence, 48 h; Potency, µM (series often up to 46.1 µM), without a hit: at the highest dose activity, negative = less viability, usual class: cytotoxic; 1.6% of 360,000 active;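 further: NT is the 2HG producing partner of a matched IDH1 knockdown line; 0% = DMSO-treated cells and -100% = media-only wells without cells; nearly all actives have a fitted effect of over 55% in size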
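HT-1080-NT fibrosarcoma cells (2HG-overproducing), 750 cells/well in RPMI with 5% FBS, dosed after 2 h and incubated 48 h at 37C. CellTiter-Glo luminescence normalized to DMSO and no-cell wells; concentration-response curves fitted and classed.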
Active calls of the source: *; i = inactive; ? = inconclusive; / = no result given. The call rests on the fitted dose curve; in most records, active means well fitted curve in the direction sought with a large enough effect; inconclusive means small, poorly fitted or top-dose-only effect, or another doubt; inactive means no such curve, though single readings can be large; an effect the other way counts as inactive or inconclusive. Unless noted, on the % scale 0 is the no-effect control and ±100 the full control effect; potency means the concentration at half of the fitted maximal effect.

SMILES	KB-3-1 cytotox	TDP1 cell CPT	DT40 TDP1 no CPT	KB-V1 MDR tox	HT1080 IDH1KD tx	HT1080NT lethal
CC(NC(=O)/C(C#N)=C/c1ccc(N2CCOCC2)cc1)c1ccccc1 (stereo not given)	i	13µM*	9.2µM*	i	-17%	3%
COc1cc(C(O)P(=O)(OCCC(C)C)c2ccc(N(C)C)cc2)cc(OC)c1OC (stereo not given)	i	?	?	?	1%	13%
Nc1ccc2nc(N3CCOCC3)sc2c1	i	-27%	-8%	i	-1%	-5%
O=C(NCc1ccccc1)C1CCCN1C(=O)Nc1ccccc1[N+](=O)[O-] (stereo not given)	i	-17%	2%	i	3%	-9%
Cc1ccccc1NC(=O)c1cccc(S(=O)(=O)N2CCCCC2)c1	i	-4%	-29%	i	-3%	-7%
CCOc1ccc(/C=C2\SC(=S)N(CC(=O)Nc3ccccn3)C2=O)cc1	i	?	0%	i	4%	5%
Cc1ccc(NCc2cccn2-c2nnc(N3CCC(C(=O)NCc4ccccc4C)CC3)s2)cc1	/	?	16µM*	/	/	/
N#CCSc1nnc2sc3ccccc3n12	i	20%	-10%	i	5%	2%
COc1ccc(OC)c(S(=O)(=O)ON2C(=O)c3ccccc3C2=O)c1	?	2.3µM*	1.5µM*	i	4.1µM*	?
O=C(CC(C(=O)c1ccccc1)c1ccccc1)c1ccccc1 (stereo not given)	i	?	21µM*	?	-26%	-9%
Cc1ccc(NC(=O)C(C)OC(=O)c2n[nH]c3ccccc23)cc1 (stereo not given)	i	-8%	-8%	?	-10%	-2%
Cc1ccc(OCc2cc(C(=O)N3CCCC3)no2)cn1	?	-30%	?	i	-1%	-6%
CC(=O)c1cccc(NC(=O)Cc2coc3cc4c(cc23)CCC4)c1	i	?	6.5µM*	i	-18%	-18%
O=C(Nc1ccc(Cl)cc1)N(Cc1cccnc1)Cc1ccco1	i	-2%	-13%	i	11%	-4%
O=C(CCC1N=C2c3ccccc3N=C(SCc3ccc(F)cc3)N2C1=O)NCc1ccc(F)cc1 (stereo not given)	i	?	?	?	/	/
CCNc1nc(NCC)nc(Oc2ccc(OCC)nn2)n1	i	-2%	0%	i	-13%	-1%
CC(=O)NCc1ccc(S(=O)(=O)N2CCN(S(=O)(=O)c3ccc4ccccc4c3)CC2)cc1	i	12%	-6%	i	-26%	-18%
CSc1ncc(CN2CCc3c([nH]c4ccccc34)C2c2cccc(O)c2)cn1 (stereo not given)	i	?	26µM*	i	-14%	-5%
CC(C)c1cc(C(=O)N2CCCC(CCC(=O)NCc3ccccc3F)C2)n(C)n1 (stereo not given)	?	?	13µM*	9.2µM*	-12%	-8%
CCOc1ccc(NC(=O)CN2C(=O)COc3ccc(Cl)cc32)cc1	i	?	-6%	i	0%	1%
Cc1[nH]c2ccc(-c3nnc(SCC(=O)c4ccccc4F)o3)cc2c1C	i	-72%	18µM*	21µM*	-12%	-13%
CCOC(=O)C(C)Sc1ccc2nnc(-c3ccc(OCC)cc3)n2n1 (stereo not given)	?	10µM*	-89%	?	/	/
O=C(/C(=C/O)N=Nc1ccccc1)c1ccc(Cl)cc1	i	?	?	?	18µM*	16µM*
CCc1nc2c(OCc3cc(Cl)cc(Cl)c3)cccn2c1N(C)C(=O)c1cccc(OC)c1	i	?	?	i	?	?
COc1ccccc1NC(=O)CCc1nc(-c2ccccc2F)no1	i	?	-23%	?	0%	-1%
SMILES	KB-3-1 cytotox	TDP1 cell CPT	DT40 TDP1 no CPT	KB-V1 MDR tox	HT1080 IDH1KD tx	HT1080NT lethal
COc1ccc(C(=O)NC(C)c2ccccc2)cc1Br (stereo not given)	i	-7%	-14%	i	2%	-1%
COc1cccc(CNC(=O)CCCn2nc(C)c3c(C)n(-c4ccccc4)nc3c2=O)c1	i	?	4%	i	-2%	-2%
COc1ccc(N2CCN(C(=O)Cn3cnc4c(cnn4-c4ccccc4)c3=O)CC2)cc1	i	-12%	1%	?	-1%	12%
COc1ccccc1S(=O)Cc1ccc(C(=O)NCc2ccccc2Cl)o1 (stereo not given)	i	16µM*	?	?	-4%	-1%
O=C(Nc1cc(Cl)cc(Cl)c1)c1ccc(F)c(S(=O)(=O)N2CCc3ccccc32)c1	/	5.8µM*	9.2µM*	/	/	/
CCOc1cc2[nH]c(=O)n(Cc3ccc(C(=O)NCCCN4CCC(C)CC4)cc3)c(=O)c2cc1OCC	i	?	23µM*	i	?	?
CC(=O)c1cccc(CN2CCC(n3nccc3NC(=O)CCCc3ccccc3)CC2)c1	i	-23%	-15%	?	9%	0%
COC(=O)c1cc(-c2cccc(OC)c2)c2c(=O)[nH]c(=O)n(C)c2n1	i	-16%	-26%	i	5%	4%
COc1ccc(C=NN=C2c3ccccc3-c3ccccc32)cc1OC	i	?	23µM*	?	3%	14%
COc1cc(CN2CCN(c3cccc(Cl)c3)CC2)cc(OC)c1OC	3.7µM*	7.3µM*	5.8µM*	2.3µM*	7.1µM*	8.9µM*
O=S(=O)(c1ccccc1S(=O)(=O)N1CCCCC1)N1CCCCC1	i	-30%	-20%	15µM*	-22%	?
COc1ccc(-c2c(N)nnc3c2[nH]c2ccccc23)cc1OC	i	?	21µM*	i	-18%	-5%
Cc1ccc(NC(=O)COc2ccc(-c3nnco3)cc2)cc1S(=O)(=O)N1CCOCC1	?	?	13µM*	i	2%	-9%
O=C(N/N=C/c1cn(-c2ccccc2)nc1-c1cccnc1)c1ccccc1	i	23µM*	23µM*	i	?	-25%
COc1ccc(NC(=S)NC(NC(=O)c2cccc(C)c2)C(Cl)(Cl)Cl)c([N+](=O)[O-])c1 (stereo not given)	?	?	?	i	?	?
